# ATXN2 expr inh: inhibitors of ATXN2 expression; HEK-293 ATXN2-luciferase reporter, luminescence, 24 h; Potency, µM (top dose mostly 57 µM), without a hit: at the highest dose activity change, negative = inhibition, usual class: inhibitors; 360,000 compounds, 0.72% hits; note: % is set by controls: 0 for no effect and ±100 for the full control effect; nearly all actives have a fitted effect of over 55% in size
#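 qHTS (up to 57 uM final) was run with 24 h compound exposure of reporter cells at 37 °C. Each well was multiplexed: SteadyGlo luminescence measured ATXN2-luciferase expression after a fluorogenic Gly-Phe-AFC viability readout (25 uM final).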
# KB-V1 cytotox: KB-V1 MDR subline cytotoxicity; Potency, µM (doses to about 46.1 µM), usual class: cytotoxic; 400,000 compounds, 3.4% hits; KB-V1 MDR cells viability, CellTiter-Glo, 72 h; AID 1347076; note: % is set by controls: 0 for no effect and ±100 for the full control effect; nearly all actives have a fitted effect of over 60% in size
#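 In this primary screen, KB-V1 cells overexpressing P-gp are incubated with library compounds (lowest to highest concentration) for 72 h at 37 degrees C before a luminescent ATP viability read.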
# TGFb SMAD3 inh: blocks TGF-b signaling; AID 588855; 410,000 compounds, 1.2% hits; HepG2 CAGA-GFP TGF-b/SMAD3 reporter, GFP fluorescence, 18 h; TGF-beta stimulated, 500 pg/mL final; Potency, µM (highest dose often 46.1 µM), inactives show at the highest dose activity, negative = inhibition, usual class: inhibitors; note: % is set by controls: 0 for no effect and ±100 for the full control effect; nearly all actives have a fitted effect of over 65% in size
#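 Cell-based qHTS in HEPG2 carrying a CAGA-GFP Smad reporter; compounds added before 500 pg/mL final TGF-beta, 18 h incubation at 37 degrees C, GFP fluorescence quantified per cell by imaging cytometry.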
# ATXN viability: reduces viability in counter-screen for ATXN expression inhibitors; S2 cells (HEK-293 line with an ATXN2-luciferase reporter) viability, CellTiter-Fluor protease fluorescence, 24 h; Potency, µM (titrated, usually from 56.7 µM), most hits filed as cytotoxic; 400,000 compounds, 0.49% hits; AID 651635; note: nearly all actives have a fitted effect of over 40% in size
# KB-3-1 cytotox: kills parental KB-3-1 adenocarcinoma cells | 400,000 compounds, 1.4% hits | KB-3-1 viability, CellTiter-Glo ATP luminescence, 72 h | Potency, µM (doses to about 46.1 µM), hits mostly cytotoxic; note: % is set by controls: 0 for no effect and ±100 for the full control effect; nearly all actives have a fitted effect of over 60% in size
#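 Viability of parental KB-3-1 cells, measured by CellTiter-Glo luminescence, followed a 72 h incubation at 37 °C with pinned compounds in phenol-red-free DMEM containing 10% FBS.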
# HepG2 tox-1: kills HepG2 cells in TGF-b inhibitor counter-screen | 410,000 compounds, 0.76% hits | HepG2 CAGA-GFP viability, ATP luminescence, 18 h | AID 588856 | Potency, µM (highest dose often 46.1 µM), for the others: at the highest dose activity change, negative = cytotoxicity, usual class: cytotoxic
#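 HepG2 CAGA-GFP cells (1000/well, DMEM with 1% FBS) received compound, then TGF-beta at 500 pg/mL final, and were incubated 18 hours at 37 degrees C. Viability was read by CellTiter-Glo luminescence. Media-only wells were set as complete cell-killing and DMSO as no toxicity.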
# TGFb confirm: TGF-b pathway inhibition, cherry-pick retest; HepG2 CAGA-GFP TGF-b reporter, GFP fluorescence, 18 h; cells stimulated with TGF-beta, 500 pg/mL; shares compounds with TGFb SMAD3 inh; 1,600 compounds, 63% hits; Potency, µM (titrated, usually from 46.1 µM), for inactives: top-dose activity, negative = inhibition, usual class: inhibitors; note: % is set by controls: 0 for no effect and ±100 for the full control effect; nearly all actives have a fitted effect of over 65% in size
# HepG2 tox-2: counter-screen for TGF-b inhibitors: cytotoxicity in HepG2 cells; shares compounds with TGFb SMAD3 inh; 1,600 compounds, 27% hits; AID 720535; HepG2 CAGA-GFP viability, ATP luminescence, 18 h; cells stimulated with TGF-beta, 500 pg/mL; Potency, µM (titrated, usually from 46.1 µM), for the others: top-dose activity, negative = cytotoxicity, actives largely listed as inhibitors; note: % is set by controls: 0 for no effect and ±100 for the full control effect; nearly all actives have a fitted effect of over 70% in size
# TGFb CCL64 inh: orthogonal confirmation of TGF-b inhibitors in CCL64 cells; shares compounds with TGFb SMAD3 inh; AID 720536; 1,600 compounds, 41% hits; Potency, µM (titrated, usually from 46.1 µM), for inactives: at the highest dose activity, negative = inhibition, most hits filed as inhibitors; CCL64 CAGA-GFP reporter, TGF-b stimulated, GFP fluorescence, 18 h; note: nearly all actives have a fitted effect of over 65% in size
# TGFb COP inh: blocks TGF-b signaling in HepG2 COP reporter | 1,600 compounds, 3% hits | AID 720537 | HepG2 COP-GFP TGF-b reporter, GFP fluorescence, 18 h; cells stimulated by added recombinant TGF-beta | shares compounds with TGFb SMAD3 inh | Potency, µM (titrated, usually from 46.1 µM), without a hit: at the highest dose activity, negative = inhibition, most hits filed as inhibitors; note: nearly all actives have a fitted effect of over 70% in size
# Active calls of the source: *; i = inactive; ? = inconclusive; . = not tested or not shown. Compounds with a hit are over-represented: about 5.9% of the library has one in this group of screens. Calls come from the whole dose curve; as a rule, active = well fitted curve in the direction sought with a large enough effect; inconclusive = small, poorly fitted or top-dose-only effect, or another doubt; inactive = no such curve, though single readings can be large; an effect the other way counts as inactive or inconclusive. Potency is the fitted concentration of half-maximal effect.
SMILES,ATXN2 expr inh,KB-V1 cytotox,TGFb SMAD3 inh,ATXN viability,KB-3-1 cytotox,HepG2 tox-1,TGFb confirm,HepG2 tox-2,TGFb CCL64 inh,TGFb COP inh
C/C(=N\OC(=O)Nc1ccc(Cl)cc1)c1ccc(F)c(F)c1,22%,?,0%,i,i,-96%,.,.,.,.
CC[C@]12c3[nH]c4cc(-c5ccco5)ccc4c3CCN1C(=O)[C@@H](CC(=O)NCCC1=CCCCC1)C[C@@H]2C(=O)N1CCN(C(=O)c2ccco2)CC1,-28%,i,14µM*,?,?,-2%,?,-4%,?,23%
COC(=O)c1sccc1NC(=O)CN1CCN(c2ccc(F)cc2)CC1,-26%,?,11µM*,i,i,-17%,?,?,-3%,10%
O=C1CCc2cc(S(=O)(=O)Nc3ccc4c(c3)CCC4)ccc2N1,.,i,.,.,i,.,.,.,.,.
CC1CCCN(S(=O)(=O)c2ccc(C(=O)Nc3nnc(-c4ccccn4)o3)cc2)C1 (stereo not drawn),.,?,-25%,i,?,-42%,.,.,.,.
O=C(NCCN1CCOCC1)c1ccc(Cl)c(S(=O)(=O)N2CCCCCC2)c1,-10%,i,2.5µM*,i,i,-35%,?,-9%,-3%,1%
CC(=O)N1CCc2c(sc(NC(=O)c3ccc([N+](=O)[O-])o3)c2C(N)=O)C1,.,i,3.5µM*,20µM*,i,-91%,4.6µM*,5.8µM*,?,?
Cc1cc(C(=O)N/N=C/c2ccc(-c3ccc([N+](=O)[O-])cc3Cl)o2)n[nH]1,-16%,i,-17%,i,i,-2%,.,.,.,.
CCCCCCCCOC(=O)c1cc([N+](=O)[O-])c(Sc2ncnc3nc[nH]c23)c([N+](=O)[O-])c1,?,?,7.1µM*,.,?,13µM*,21µM*,8.2µM*,5.8µM*,?
CCCn1c(SCC(=O)Nc2ccc(NC(=O)CC)cc2)nc2c1c(=O)n(C)c(=O)n2C,1%,i,2%,i,i,4%,.,.,.,.
CCc1ccc(Cn2nnc3c(=O)[nH]c(C4CCCN(C(=O)c5cccc(Cl)c5)C4)nc32)cc1 (stereo not drawn),-18%,i,?,?,i,-25%,.,.,.,.
COC(=O)c1ccccc1NC(=O)CCCS(=O)(=O)c1nc(-c2ccccc2OC)cc(C(F)(F)F)n1,7%,i,-10%,i,i,-16%,.,.,.,.
CCN(CC)C(=O)[C@H]1C[C@H](CC(=O)NCCCN(C)C)C(=O)N2CCc3c([nH]c4cc(-c5ccco5)ccc34)[C@]12C,6%,i,-1%,i,i,-29%,.,.,.,.
